Assay results from PubChem BioAssay AID682 (University of Pittsburgh Molecular Library Screening Center, 2007).
The list shows a part of the results. Values without a mark were called inactive. No stated cut-off is given here; in the data, active means EC50 below about 30 µM; inactive means the rest.

Test: redox cycling H2O2 generation, 0.5 mM DTT, dose response, artefact control, biochemical, Cdc25B catalytic domain (AID 682)
Details: cell-free redox cycling H2O2 generation

Row | Structure (SMILES) | EC50
1 | c1ccc(CSc2nnc(-c3ccco3)c(-c3ccco3)n2)cc1 | > 50 µM
2 | COc1cccc2c(C)c(C(=O)O)[nH]c12 | > 50 µM
